# Source: the supplement of paper PMC6555819
# Assays:
# Experiment in all cases: PBM binding z-score (relative to random genomic background probes); higher = stronger binding; sequences stand for … in GC…GCGATTGACAGCGTAGAATGAAGG
# [1] = test system: PPARg:RXRa DBDmut IVT, anti-RXR (DBD mutation: RXRa K156A/R161A, NR concentration 270 nM, RXRa partner concentration 90 nM)
# How it was run: (§1)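 Binding buffer was PBS pH 7.4 with 2% milk, 0.02% Triton X-100, 1 mM DTT, 0.2 mg/mL BSA and 0.4 mg/ml salmon testes DNA. In it, ligand-free nuclear receptor dimers were incubated 1 h on custom Agilent 4×180K protein-binding microarrays carrying double-stranded probes. Antibodies against each partner (one per run) detected binding, and z-scores were calculated against random background probes after regression normalization of scanned fluorescence.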
# [2] = test system: PPARg:RXRa IVT, anti-PPARg (NR concentration 270 nM, RXRa partner concentration 90 nM)
# How it was run: as §1
# [3] = test system: PPARg DBDmut:RXRa IVT, anti-PPARg (DBD mutation: PPARg1 K132A/R137A, NR concentration 270 nM, RXRa partner concentration 90 nM)
# How it was run: as §1
# [4] = test system: PPARg DBDmut IVT, anti-PPARg (DBD mutation: PPARg1 K132A/R137A, NR concentration 270 nM)
# How it was run: as §1
# [5] = test system: PPARg homodimer (NR concentration 180 nM)
# How it was run: as §1
# [6] = test system: PXR:RXRa (NR concentration 270 nM, RXRa partner concentration 90 nM)
# How it was run: as §1
# [7] = test system: PXR homodimer (NR concentration 270 nM)
# How it was run: as §1
# [8] = test system: RARa:RXR (NR concentration 270 nM, RXRa partner concentration 90 nM)
# How it was run: as §1
# [9] = test system: RARa homodimer (NR concentration 270 nM)
# How it was run: as §1
# [10] = test system: RARb:RXRa (NR concentration 270 nM, RXRa partner concentration 90 nM)
# How it was run: as §1
# [11] = test system: RARb homodimer (NR concentration 270 nM)
# How it was run: as §1
# [12] = test system: RARg:RXRa (NR concentration 270 nM, RXRa partner concentration 90 nM)
# How it was run: as §1
# [13] = test system: RARg homodimer (NR concentration 270 nM)
# How it was run: as §1
# [14] = test system: RXRa DBDmut IVT, anti-RXR (DBD mutation: RXRa K156A/R161A, NR concentration 90 nM)
# How it was run: as §1
# [15] = test system: RXRa homodimer (NR concentration 180 nM)
# How it was run: as §1
# [16] = test system: THRa:RXRa (NR concentration 90 nM, RXRa partner concentration 90 nM)
# How it was run: as §1
# [17] = test system: THRa homodimer (NR concentration 90 nM)
# How it was run: as §1
# [18] = test system: VDR homodimer (NR concentration 270 nM)
# How it was run: as §1
Sequence,PBM binding z-score [1],PBM binding z-score [2],PBM binding z-score [3],PBM binding z-score [4],PBM binding z-score [5],PBM binding z-score [6],PBM binding z-score [7],PBM binding z-score [8],PBM binding z-score [9],PBM binding z-score [10],PBM binding z-score [11],PBM binding z-score [12],PBM binding z-score [13],PBM binding z-score [14],PBM binding z-score [15],PBM binding z-score [16],PBM binding z-score [17],PBM binding z-score [18]
CCTAGCAGGTCAGGGTCACTCAAGCATTTCGCTT,3.35,4,-0.304,-1.12,2.56,3.91,0.115,4.5,0.487,4.2,4.32,5.02,5.1,1.94,5.24,3.71,1.83,2.32
ACTAGCAGGCCAAGTTTGGATCACTCAAACAAAG,0.238,0.181,-0.895,-0.495,-0.574,-0.494,-0.612,-0.608,-0.518,0.165,-0.0539,-0.0446,0.341,-0.14,-0.454,-0.0937,-0.67,-0.0821
TCTGCTAGGTCAACAATGGTCAGCTAATCTGCTA,4.05,4.05,0.64,0.264,1.23,1.94,-0.276,2.29,-0.189,4.11,3.37,4.13,4.92,1.33,2.64,3.08,0.805,-0.0461
ATCTCTAGGTAACAAGCTCAGTGAAAGAGAGGAC,2.93,2.48,0.643,1.26,0.56,-0.0529,0.34,0.0879,0.837,0.417,0.444,0.352,0.494,-0.305,0.272,1,0.56,-0.048
ATATGTAGGTTACAACCGGGTCATTCAGGCTATG,7.11,7.41,3.31,2.35,2.21,3.88,1.71,3.96,0.487,2.36,2.97,3.92,2.19,0.912,3.49,3.73,2.16,3.06
CCGACTGGGGCAGATAGGTTACCATACCATCCGG,1.48,1.4,-1.44,-0.883,0.00162,-0.407,-0.499,0.117,-0.193,0.804,0.817,0.424,0.518,-0.658,0.262,-0.181,-0.391,-0.573
CCTTAAGGGTCACTCCAGGTTATAGCATCGGAGT,3.17,4.07,0.0681,0.102,2.47,5.59,0.47,4.49,0.956,4.97,4.32,5.98,6.35,3.27,6.02,5.09,0.592,2.55
TCGAGTAGGTGAGTCGGGGCATTCAGCCAACATA,3.41,2.92,-0.294,-0.634,-0.137,-0.178,-0.0256,-0.138,-0.397,0.298,0.348,-0.294,-0.378,0.0607,-0.201,0.829,-0.305,0.0574
CCTCGGAGGACAACAGGTGGTCAGAGCTGCCAGA,-0.455,-0.616,-2.74,-2.26,-0.317,-0.667,-0.589,-0.583,-0.066,1.04,0.83,0.693,1.32,-0.142,-0.432,0.397,-0.269,-0.187
TATACAGGGTCAAAGGCCGGAGTACGAATGTCGA,2.46,4.9,2.77,1.88,2.2,3.97,0.381,5.47,1.43,4.27,3.45,5.49,4.9,2.94,6.66,3.34,0.872,3.02
CCTAGTTGGTCAAGGTCGCACACGCTATAGGTAC,1.4,1.87,0.308,0.288,1.55,1.57,1.04,1.69,0.482,2.43,2.39,1.87,2.27,0.634,1.83,2.64,1.75,2.3
ATATGTAGCTTAGCTGGGGTCATTCAGACTAGGC,0.33,0.991,0.947,0.695,1.04,5.29,1.48,4.92,0.298,2.4,3.13,3.19,2.02,1.54,5.09,3.92,2.85,3.19
TCTAGTTGGTCGAAGGTCACACACTCGAAATGCG,1.87,3.68,1.01,1.13,3.06,3.66,1.06,4.17,1.25,3.51,3.99,4.39,3.86,1.37,4.15,3.07,1.83,1.97
TAGCCTAGGTCATTCATGGGCCAGTATAGAAAGC,1.41,2.53,0.271,0.314,1.08,1.66,-0.168,2.61,-0.242,3.66,2.52,4.74,4.57,1.84,3.2,2.71,0.289,0.945
